For test [1], the system named is Mel-DCC-11. Briefly: cell viability relative to DMSO control (fraction of DMSO control); higher = less cytotoxic, active = 0.5 or less. Particulars: 1 µM; 120 h. In short, it runs like this: (§1)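 The screen used 384-well plates acoustically pre-spotted with 315 approved anti-cancer drugs from TargetMol, each at 1 µM in duplicate. Into each well went 40 µl of cells, 2500 NHEM-hTERT immortalized melanocytes or 1500 of patient-derived Mel-DCC-11 or its resistant subline Mel-DCC-11-R, and plates were kept 120 h, with the subline also tested alongside 8 µM of its selecting drug. Readout was by ATPlite 1step luminescence. Viability values were normalised to vehicle-treated controls and averaged between duplicates.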

Test [2] relates to NHEM-hTERT. The test is described as above. Particulars: 1 µM; 120 h. In short, it runs like this: as §1
Test [3] has as its system Mel-DCC-11-R. Briefly: cell viability relative to DMSO control (fraction of DMSO control); higher = less cytotoxic, active = 0.8 or less. Particulars: 1 µM, 120 h. The essentials: as §1

Structures can show the parent of a compound that is named as a salt.

Turning to `Nc1ccc(F)cc1NC(=O)c1ccc(CNC(=O)/C=C/c2cccnc2)cc1` [Chidamide], the results for the cell viability in test [1] and in test [2] were 1.27 (inactive) and 0.668 (inactive), respectively.
For `CCNC(=O)[C@@H]1CCCN1C(=O)[C@H](CCCN=C(N)N)NC(=O)[C@H](CC(C)C)NC(=O)[C@@H](CC(C)C)NC(=O)[C@H](Cc1ccc(O)cc1)NC(=O)[C@H](CO)NC(=O)[C@H](Cc1c[nH]c2ccccc12)NC(=O)[C@H](Cc1cnc[nH]1)NC(=O)[C@@H]1CCC(=O)N1` [Leuprorelin Acetate], the cell viability was 0.683 (inactive) in test [1] and 0.879 (inactive) in test [2].
As for `CNC(=O)c1cc(Oc2ccc(NC(=O)Nc3ccc(Cl)c(C(F)(F)F)c3)cc2)ccn1` [Sorafenib], the cell viability is 1.46 (inactive) in test [1] and 1.02 (inactive) in test [2].
`CC1(C)CCC(C)(C)c2cc(NC(=O)c3ccc(C(=O)O)cc3)ccc21` [Tamibarotene]: the cell viability in test [1] is 1.17 (inactive); in test [2] it was 1.09 (inactive).
As to `CC(C)(O)CNc1nc(Nc2ccnc(C(F)(F)F)c2)nc(-c2cccc(C(F)(F)F)n2)n1` [Enasidenib], the cell viability in test [1] is 0.875 (inactive); in test [2], 1.09 (inactive).
Take `CN(C)N=Nc1[nH]cnc1C(N)=O` [Dacarbazine]: the values for the cell viability in test [1] and in test [2] were 2.24 (inactive) and 0.982 (inactive), respectively.
Regarding `C=CC(=O)Nc1cc(Nc2nccc(-c3cn(C)c4ccccc34)n2)c(OC)cc1N(C)CCN(C)C.CS(=O)(=O)O` [Osimertinib mesylate], the cell viability in test [1] is 0.859 (inactive); in test [2], 1.14 (inactive).
On the same counts, the results for `O=c1cc(O)c(Cl)c[nH]1` [Gimeracil] are 1.14 (inactive) and 0.996 (inactive).
Take `COC(=O)/C=C/C(=O)OC` [Dimethyl fumarate]: the cell viability in test [1] was 1.12 (inactive); in test [2] it was 1.33 (inactive).
Take `O.S=c1nc[nH]c2nc[nH]c12` [6-Mercaptopurine monohydrate]: the cell viability in test [1] was 0.736 (inactive); in test [2], 0.937 (inactive).
On the same counts, the results for `O=C([O-])CCCc1ccccc1.[Na+]` [Sodium Phenylbutyrate] are 1.12 (inactive) and 1.1 (inactive).
As for `CCCC(=O)O[C@]1(C(=O)CO)CC[C@H]2[C@@H]3CCC4=CC(=O)CC[C@]4(C)[C@H]3[C@@H](O)C[C@@]21C` [Hydrocortisone butyrate], the figures for the cell viability in test [1] and in test [2] were 1.4 (inactive) and 0.973 (inactive), respectively.
As for `N#Cc1ccnc(N2C(=O)CC[C@H]2C(=O)N(c2cncc(F)c2)[C@H](C(=O)NC2CC(F)(F)C2)c2ccccc2Cl)c1` [Ivosidenib], the cell viability was 1.32 (inactive) in test [1] and 1.27 (inactive) in test [2].
As for `N#CC[C@@H](C1CCCC1)n1cc(-c2ncnc3[nH]ccc23)cn1` [S-Ruxolitinib], the results for the cell viability in test [1] and in test [2] were 1.16 (inactive) and 0.987 (inactive), respectively.
As to `NC(=O)c1cccc2cn(-c3ccc([C@@H]4CCCNC4)cc3)nc12` [Niraparib], the cell viability is 1.01 (inactive) in test [1] and 0.932 (inactive) in test [2].
As to `O=c1[nH]c(=O)n([C@H]2C[C@H](O)[C@@H](CO)O2)cc1F` [Floxuridine], the cell viability in test [1] was 1.34 (inactive); in test [2], 1.11 (inactive).
Regarding `COc1ccc(/C=C\c2cc(OC)c(OC)c(OC)c2)cc1OP(=O)([O-])[O-].[Na+].[Na+]` [Fosbretabulin Disodium], the cell viability in test [1] is 0.599 (inactive); in test [2], 0.64 (inactive).
On the same counts, the results for `Cc1c(C(=O)Nc2ccc(N3C[C@@H](C)O[C@@H](C)C3)nc2)cccc1-c1ccc(OC(F)(F)F)cc1` [Sonidegib] are 1.17 (inactive) and 1.04 (inactive).
For `C[C@]12CC[C@@H]3c4ccc(O)cc4C[C@@H](CCCCCCCCCS(=O)CCCC(F)(F)C(F)(F)F)[C@H]3[C@@H]1CC[C@@H]2O` (stereo not given in full) [Fulvestrant], the cell viability was 1.05 (inactive) in test [1] and 0.817 (inactive) in test [2].
On the same counts, the results for `CC(C)=CCC/C(C)=C/CC/C(C)=C/CC/C(C)=C/CC1=C(C)C(=O)c2ccccc2C1=O` [Menatetrenone] are 1.25 (inactive) and 1.02 (inactive).
Regarding `CC(C)[C@H](NC(=O)[C@H](CC(=O)O)NC(=O)[C@H](CCCCN)NC(=O)[C@@H](N)CCCNC(=N)N)C(=O)N[C@@H](Cc1ccc(O)cc1)C(=O)O` [Thymopentin], the figures for the cell viability in test [1] and in test [2] were 1.13 (inactive) and 1.01 (inactive), respectively.
Take `Nc1ccccc1NC(=O)c1ccc(CNC(=O)OCc2cccnc2)cc1` [Entinostat]: the results for the cell viability in test [1] and in test [2] were 1.48 (inactive) and 0.554 (inactive), respectively.
Consider `COc1cc(Nc2c(C#N)cnc3cc(OCCCN4CCN(C)CC4)c(OC)cc23)c(Cl)cc1Cl` [Bosutinib], for which the cell viability was 1.06 (inactive) in test [1] and 1.12 (inactive) in test [2].
Take `CC1(COc2ccc3c(c2)ncn3-c2ccc3cccc(N4CCC(N)CC4)c3n2)COC1` [Crenolanib]: the values for the cell viability in test [1] and in test [2] were 1.81 (inactive) and 0.873 (inactive), respectively.
On the same counts, the results for `CN1[C@@H]2CCC[C@H]1C[C@@H](NC(=O)c1nn(C)c3ccccc13)C2.Cl` [Granisetron hydrochloride] are 1.15 (inactive) and 1.07 (inactive).
On the same counts, the results for `CC#CC(=O)N1CCC[C@H]1c1nc(-c2ccc(C(=O)Nc3ccccn3)cc2)c2c(N)nccn12` [Acalabrutinib] are 1.12 (inactive) and 1 (inactive).
On the same counts, the results for `CC(C)C[C@H](NC(=O)[C@H](Cc1ccccc1)NC(=O)c1cnccn1)B(O)O` [Bortezomib] are 0.0258 (active) and 0.0282 (active).
For the compound `COc1ccc2cc1Oc1ccc(cc1)C[C@H]1c3c(cc4c(c3Oc3cc5c(cc3OC)CCN(C)[C@@H]5C2)OCO4)CCN1C` [Cepharanthine], the figures for the cell viability in test [1] and in test [2] were 0.589 (inactive) and 1.13 (inactive), respectively.
For `O=NN(CCCl)C(=O)NC1CCCCC1` [Lomustine], the cell viability in test [1] is 1.33 (inactive); in test [2], 0.938 (inactive).
Consider `Cc1[nH]c2ccccc2c1CCNCc1ccc(/C=C/C(=O)NO)cc1` [Panobinostat], for which the results for the cell viability in test [1] and in test [2] were 0.126 (active) and 0.339 (active), respectively.
On to `CCOC(=O)[C@@H](N)Cc1ccc(-c2cc(O[C@H](c3ccc(Cl)cc3-n3ccc(C)n3)C(F)(F)F)nc(N)n2)cc1.O=C(O)CNC(=O)c1ccccc1` [Telotristat Etiprate], for which the cell viability is 0.836 (inactive) in test [1] and 1.04 (inactive) in test [2].
Consider `CN(Cc1cnc2nc(N)nc(N)c2n1)c1ccc(C(=O)N[C@@H](CCC(=O)O)C(=O)O)cc1` [Methotrexate], for which the cell viability is 1.04 (inactive) in test [1] and 0.976 (inactive) in test [2].
With `COc1cc([C@H]2Oc3cc([C@H]4Oc5cc(O)cc(O)c5C(=O)[C@@H]4O)ccc3O[C@@H]2CO)ccc1O` [Silibinin], the cell viability in test [1] was 0.939 (inactive); in test [2] it was 0.948 (inactive).
For the compound `CCc1c2c(nc3ccc(OC(=O)N4CCC(N5CCCCC5)CC4)cc13)-c1cc3c(c(=O)n1C2)COC(=O)[C@]3(O)CC.Cl.O.O.O` [Irinotecan hydrochloride trihydrate], the figures for the cell viability in test [1] and in test [2] were 1.11 (inactive) and 0.875 (inactive), respectively.
On the same counts, the results for `COc1cc2c(Oc3ccc4[nH]c(C)cc4c3F)ncnc2cc1OCCCN1CCCC1` [Cediranib] are 0.87 (inactive) and 0.891 (inactive).
As for `CC(C)C[C@H](NC(=O)[C@H](CCc1ccccc1)NC(=O)CN1CCOCC1)C(=O)N[C@@H](Cc1ccccc1)C(=O)N[C@@H](CC(C)C)C(=O)[C@@]1(C)CO1` [Carfilzomib], the values for the cell viability in test [1] and in test [2] were 0.0151 (active) and 0.0167 (active), respectively.
Consider `CCCCCCCCCCCCCC(=O)[O-].CCCCCCCCCCCCCC(=O)[O-].N[C@@H]1CCCC[C@H]1N.[Pt+2]` [Miriplatin], for which the cell viability in test [1] was 1.11 (inactive); in test [2] it was 1.03 (inactive); in test [3] (vemurafenib co-treatment 0 µM), 1.04 (inactive); in test [3] (vemurafenib co-treatment 8 µM) it was 1.03 (inactive).
With `C[C@H]1O[C@@H](n2cc(F)c(=O)[nH]c2=O)[C@H](O)[C@@H]1O` [Doxifluridine], the cell viability was 1.31 (inactive) in test [1], 0.863 (inactive) in test [2], 1.08 (inactive) in test [3] (vemurafenib co-treatment 0 µM) and 1.21 (inactive) in test [3] (vemurafenib co-treatment 8 µM).
On the same counts, the results for `CO[C@H]1C[C@@H]2CC[C@@H](C)[C@@](O)(O2)C(=O)C(=O)N2CCCC[C@H]2C(=O)O[C@H]([C@H](C)C[C@@H]2CC[C@@H](O)[C@H](OC)C2)CC(=O)[C@H](C)/C=C(\C)[C@@H](O)[C@@H](OC)C(=O)[C@H](C)C[C@H](C)/C=C/C=C/C=C/1C` [Rapamycin] are 1.24 (inactive), 0.819 (inactive), 1.54 (inactive) and 0.783 (active).
`O=S(=O)([O-])CCS.[Na+]` [Mesna]: the cell viability is 1.18 (inactive) in test [1], 1.09 (inactive) in test [2], 1.11 (inactive) in test [3] (vemurafenib co-treatment 0 µM) and 1.08 (inactive) in test [3] (vemurafenib co-treatment 8 µM).
Regarding `CCC1(O)C(=O)OCc2c1cc1n(c2=O)Cc2cc3cc(O)ccc3nc2-1` (stereo not given) [Hydroxy Camptothecine], the cell viability in test [1] is 0.233 (active); in test [2] it was 0.899 (inactive); in test [3] (vemurafenib co-treatment 0 µM) it was 0.422 (active); in test [3] (vemurafenib co-treatment 8 µM), 0.224 (active).
Turning to `CC(=O)O[C@H]1C(=O)[C@]2(C)[C@@H](O)C[C@H]3OC[C@@]3(OC(C)=O)[C@@H]2[C@@H](OC(=O)c2ccccc2)[C@]2(O)C[C@H](OC(=O)[C@H](O)[C@@H](NC(=O)c3ccccc3)c3ccccc3)C(C)=C1C2(C)C` [Paclitaxel], the cell viability in test [1] was 0.453 (active); in test [2], 0.569 (inactive).
Consider `Cn1cnc2c(F)c(Nc3ccc(Br)cc3F)c(C(=O)NOCCO)cc21` [Binimetinib], for which the cell viability in test [1] is 0.195 (active); in test [2] it was 0.934 (inactive); in test [3] (vemurafenib co-treatment 0 µM), 0.664 (active); in test [3] (vemurafenib co-treatment 8 µM), 0.406 (active).
As to `CCCS(=O)(=O)Nc1ccc(F)c(C(=O)c2c[nH]c3ncc(-c4ccc(Cl)cc4)cc23)c1F` [Vemurafenib], the cell viability in test [1] is 0.983 (inactive); in test [2] it was 0.746 (inactive); in test [3] (vemurafenib co-treatment 0 µM), 0.991 (inactive); in test [3] (vemurafenib co-treatment 8 µM) it was 0.905 (inactive).
On the same counts, the results for `COc1ccc2cc1Oc1ccc(cc1)C[C@H]1c3cc(c(OC)cc3CCN1C)Oc1c(OC)c(OC)cc3c1[C@H](C2)N(C)CC3` [Tetrandrine] are 0.653 (inactive), 1.25 (inactive), 0.886 (inactive) and 1.05 (inactive).
In the case of `C=C[C@H]1[C@@H](O[C@@H]2O[C@H](CO)[C@@H](O)[C@H](O)[C@H]2O)OC=C2C(=O)OCC[C@]21O` [Swertiamarin], the cell viability is 1.35 (inactive) in test [1], 0.942 (inactive) in test [2], 0.976 (inactive) in test [3] (vemurafenib co-treatment 0 µM) and 1.2 (inactive) in test [3] (vemurafenib co-treatment 8 µM).

These data come from the supplement of paper PMC12808144.
